This is one part of a sample in which hits are shown more often than they occur.
nsP2pro inh: CHIKV nsP2 protease inhibition, primary qHTS. Q8JUX6. FRET peptide cleavage, nsP2pro, fluorescence 1 h. Potency, µM (titrated, usually from 24.9 µM), without a hit: top-dose activity change, negative = inhibition, most hits filed as inhibitors. 1.1% of 31,000 active. AID 1964107; note: nearly all actives have a fitted effect of over 60% in size
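Purified recombinant nsP2pro (150 nM final) in 10 mM Tris-HCl pH 8.0 with 0.01% Tween 20 was preincubated 15 min at room temperature with compound (7 concentrations, up to 25 uM). FRET peptide 2 substrate (2.5 uM final) was then added; fluorescence was read after 1 h.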
nsP2 cell sec: inhibits CHIKV nsP2 protease in cells; shares compounds with nsP2pro inh; cell-based CHIKV nsP2 protease reporter assay; Potency, µM (top dose mostly 51.1 µM), inactives show top-dose activity change, negative = inhibition, hits mostly inhibitors; 10% of 450 active; note: nearly all actives have a fitted effect of over 70% in size
Target sequence (Q8JUX6 220-798 limits assumed): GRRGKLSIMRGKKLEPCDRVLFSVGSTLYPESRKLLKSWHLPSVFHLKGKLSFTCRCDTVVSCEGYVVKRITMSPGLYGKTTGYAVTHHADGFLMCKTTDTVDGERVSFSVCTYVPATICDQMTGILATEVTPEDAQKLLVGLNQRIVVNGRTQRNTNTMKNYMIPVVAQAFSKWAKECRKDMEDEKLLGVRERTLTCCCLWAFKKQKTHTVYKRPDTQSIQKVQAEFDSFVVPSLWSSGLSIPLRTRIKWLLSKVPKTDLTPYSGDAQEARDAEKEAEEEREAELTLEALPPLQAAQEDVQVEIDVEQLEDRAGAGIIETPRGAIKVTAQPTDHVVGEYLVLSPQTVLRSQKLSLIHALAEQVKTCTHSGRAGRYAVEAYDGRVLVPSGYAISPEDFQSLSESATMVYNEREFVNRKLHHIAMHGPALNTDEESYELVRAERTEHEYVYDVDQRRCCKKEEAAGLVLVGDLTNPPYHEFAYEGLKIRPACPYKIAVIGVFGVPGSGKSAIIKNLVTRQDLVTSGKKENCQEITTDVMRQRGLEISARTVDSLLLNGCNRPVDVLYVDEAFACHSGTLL
NSP2 full ctr: selectivity test for CHIKV nsP2 protease inhibitors: full-length NSP2 | Full-length CHIKV NSP2 protease enzymatic counterscreen | 39% of 410 active | AID 1964101 | Potency, µM (highest dose often 50.7 µM), for the others: top-dose activity change, negative = inhibition, most hits filed as inhibitors | shares compounds with nsP2pro inh; note: nearly all actives have a fitted effect of over 65% in size
Furin counter: human furin inhibition, counterscreen for nsP2pro inhibitors; Recombinant human furin enzymatic counterscreen, fluorogenic substrate; Potency, µM (top dose mostly 50.6 µM), for the others: at the highest dose activity change, negative = inhibition, actives largely listed as inhibitors; 6% of 410 active; shares compounds with nsP2pro inh
nsP2 NS23 pep: selectivity test for CHIKV nsP2 protease inhibitors: endogenous NS2/3 peptide | 34% of 410 active | Potency, µM (top dose mostly 51 µM), without a hit: at the highest dose activity change, negative = inhibition, most hits filed as inhibitors | Purified CHIKV nsP2 protease, endogenous NS2/3 peptide cleavage | shares compounds with nsP2pro inh; note: nearly all actives have a fitted effect of over 55% in size
Papain counter: papain protease inhibition, counterscreen for nsP2pro inhibitors; shares compounds with nsP2pro inh; purified papain protease activity, enzymatic inhibition; Potency, µM (series often up to 51 µM), without a hit: at the top dose activity change, negative = inhibition, most hits filed as inhibitors; 5% of 410 active; AID 1964104
nsP2pro confirm: confirmation of CHIKV nsP2 protease inhibitors | Potency, µM (highest dose often 25.5 µM), for inactives: at the highest dose activity change, negative = inhibition, actives largely listed as inhibitors | 43% of 410 active | CHIKV nsP2 protease enzymatic activity, qHTS | AID 1964105 | shares compounds with nsP2pro inh; note: nearly all actives have a fitted effect of over 75% in size
HCV NS3 4A cs: HCV NS3/4A protease inhibition, counterscreen | shares compounds with nsP2pro inh | HCV NS3/4A protease biochemical counterscreen | Potency, µM (highest dose often 50.9 µM), usual class: inhibitors | 20% of 410 active; note: nearly all actives have a fitted effect of over 55% in size
* = called active by the depositor; i = inactive; u = inconclusive; [ ] = another dose, or the depositor's remark. Calls come from the whole dose curve. % is set by controls: 0 for no effect and ±100 for the full control effect; potency is the fitted concentration of half-maximal effect.

SMILES	nsP2pro inh	others
CS(=O)(=O)N1C[C@@H]2OCC(=O)N(Cc3ccncc3)[C@@H]2C1	3.3%[39.2 µM]
COc1cc(N2C(=O)c3ccccc3C2=O)c2ncccc2c1	i
COc1cccc(C(=O)Nc2ccc3nc(N4CCC(C)CC4)cc(C)c3c2)c1	7.7%
Cc1ccc(-c2csc3ncnc(Sc4nnnn4C)c23)cc1	i
O=C(NCc1nnc2n1C(C(=O)N1CCCC1)CC2)Nc1cccnc1 (stereo not drawn)	-20.1%
Cn1nnnc1Sc1ncnc2scc(Br)c12	i
COc1cc(C2Oc3c(OC)cc(CCCO)cc3C2CO)ccc1O (stereo not drawn)	81.4%
CC1=CCC2C(C)(CO)CCCC2(CO)C1CO (stereo not drawn)	55.0%
COC(=O)C(CC1(OC(=O)C(C)C)c2ccccc2N2C(=O)C(C)(C)N(O)C21)n1cnc2ccccc2c1=O (stereo not drawn)	-11.9%[10 µM]
O=C(Cn1nc(-c2ccncc2)ccc1=O)NCCc1ccccc1	i
CC1(C)OC(=O)C=C[C@@]2(C)C1CC(=O)[C@]1(C)C2CC[C@@]2(C)[C@H](c3ccoc3)OC(=O)[C@H]3O[C@]321 (stereo partly drawn)	3.42µM*	nsP2 cell sec=4.8%[17.6 µM];NSP2 full ctr=u;Furin counter=5.9%[17.3 µM];nsP2 NS23 pep=-10.8%[17.2 µM];Papain counter=-3.7%[17.2 µM];nsP2pro confirm=-28.4%[8.62 µM];HCV NS3 4A cs=i
O=C(/C=C/c1ccco1)Nc1ccc(F)cc1	6.31µM*	nsP2 cell sec=-20.0%
Cc1ccc(CNC(=O)c2nc(SCc3ccc(C)cc3)ncc2Cl)cc1	-22.8%
O=C(CC1CCOC2(CCN(Cc3cccs3)CC2)C1)NC1CC1 (stereo not drawn)	-1.1%
CC(C)(C)OC(=O)N1CCC(c2c(C(=O)NCCc3ccccc3)cnn2-c2ccc(F)cc2F)CC1	3.8%
COc1ccc(-c2cc3n(n2)CCCN(C(=O)c2cc(CN4CCOCC4)on2)C3)cc1	16.3%
COc1ccc(OC)c(CNC(=O)c2cccc(NC(=O)N3CCSc4ncccc43)c2)c1	-3.6%
COc1cc(CCN)ccc1O	u	nsP2 cell sec=8.2%;NSP2 full ctr=-2.7%;Furin counter=3.5%;nsP2 NS23 pep=-3.6%;Papain counter=-7.9%;nsP2pro confirm=-15.1%;HCV NS3 4A cs=i
NC(=O)N1c2ccccc2CC(=O)c2ccccc21	1.4%
CCCCC[C@H](O)C=C[C@H]1[C@H](O)CC(=O)[C@H]1CC=CCCCC(=O)O	-10.2%
CCCCC(O)c1ccccc1 (stereo not drawn)	-0.5%
CC(C)(C)OC(=O)N1CCN(c2cccc(NCc3ccc(-c4ccc(C#N)cc4)o3)c2)CC1	-25.4%
O=C(c1ccco1)N1CCN(C(=O)c2cnn(-c3cccc(F)c3)c2C2CCNCC2)CC1	-39.6%
O=C(C1CCc2nnc(-c3cccc(C(F)(F)F)c3)n21)N1CCCCC1 (stereo not drawn)	-9.8%
O=C(CSc1nc2c([nH]c3ccccc32)c(=O)n1-c1cccc(Cl)c1)NCC1CCCO1 (stereo not drawn)	-2.9%
SMILES	nsP2pro inh	others
CC[C@@H](N)CNc1ccnc(-c2cc(-c3cnn(C)c3)ccc2O)n1	80.4%
O=C(NCCNC(=O)c1cccc(-c2ccsc2)c1)NC1CCCC1	4.2%
C=CCCCCCCCCC(=O)O	4.3µM*	nsP2 cell sec=-4.4%[17.6 µM];NSP2 full ctr=1.42µM*;Furin counter=u;nsP2 NS23 pep=u;Papain counter=u;nsP2pro confirm=2.19µM*;HCV NS3 4A cs=i
COc1cc(CN2CCN(S(=O)(=O)c3ccc(NC(C)=O)cc3)CC2)cc(OC)c1OC	-12.8%
COCCn1c(COc2c(F)ccc(Cl)c2F)nnc1C1CC(N)C1 (stereo not drawn)	i
COC(=O)c1ccccc1NC(=O)Cn1c(CCC(=O)O)ccc1-c1cccs1	2.1%
Cc1ccccc1NC(=O)Nc1ccc(CC(=O)N(C)[C@@H](CC(C)C)C(=O)NCC[C@H](NC(=O)[C@@H]2CCCN2S(=O)(=O)c2cc(Cl)cc(Cl)c2)C(=O)O)cc1	14.7%[10 µM]
Cc1ccccc1CNC(=O)c1ccc2c(c1)N(Cc1ccccc1)CCS2	-6.7%
O=C(NC1CCCc2c1cnn2-c1ccc(F)cc1F)c1ccc(C(=O)c2ccccc2)cc1 (stereo not drawn)	-3.1%
COc1ccc(/C=C\c2onc(C)c2S(=O)(=O)N2CCC(C(=O)Nc3ccc(C)cc3C)CC2)cc1	-13.0%

Compound activity from PubChem.
